The list is not random: actives were taken first. Their share in the collection is about 2.6%.
Cruzain noTriton – qHTS Assay for Promiscuous and Specific Inhibitors of Cruzain (without detergent). purified cruzain, Z-FR-AMC fluorescence, no detergent. Potency, µM, for the others: max response, negative = inhibition, actives largely listed as inhibitors. Cruzipain (Trypanosoma cruzi), P25779. 200,000 tested, 2.3% active;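 also: plate controls were enzyme without inhibitor for no effect and buffer without enzyme for full effect; nearly all actives have a fitted effect of over 40% in size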
Target sequence (P25779 123-467 limits assumed): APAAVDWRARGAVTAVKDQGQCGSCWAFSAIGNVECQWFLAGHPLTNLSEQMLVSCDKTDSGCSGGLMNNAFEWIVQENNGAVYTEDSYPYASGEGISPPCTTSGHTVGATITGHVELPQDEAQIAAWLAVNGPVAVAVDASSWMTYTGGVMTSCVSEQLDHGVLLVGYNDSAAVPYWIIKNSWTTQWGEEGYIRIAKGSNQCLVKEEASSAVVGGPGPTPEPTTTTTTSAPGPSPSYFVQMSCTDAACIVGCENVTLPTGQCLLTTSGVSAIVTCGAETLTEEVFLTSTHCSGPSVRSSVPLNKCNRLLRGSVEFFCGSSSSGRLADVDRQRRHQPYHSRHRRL
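Purified cruzain at 1.5 nM, pre-incubated 15 min with compound at room temperature in 100 mM sodium acetate pH 5.5, 5 mM DTT, 0.00005% Triton X-100. Reaction started with 2 uM Z-FR-AMC; AMC fluorescence increase over 60 s gives rate.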
Cruzain inh Det – qHTS Assay for Promiscuous and Specific Inhibitors of Cruzain (with detergent); Cruzipain (Trypanosoma cruzi), P25779; purified cruzain, Z-FR-AMC fluorescence, 0.01% Triton; Potency, µM, for inactives: max response, negative = inhibition, hits mostly inhibitors; 200,000 tested, 0.43% active; AID 1478, 2009;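 also: plate controls were neutral wells for no effect and buffer without enzyme for full effect; nearly all actives have a fitted effect of over 40% in size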
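Cysteine protease activity tested under reducing, mildly acidic conditions (100 mM sodium acetate pH 5.5, 5 mM DTT) plus 0.01% Triton X-100. Cruzain 1.5 nM; substrate Z-FR-AMC 2 uM; 15 min compound preincubation at room temperature.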
Papain inh – qHTS Assay for Inhibitors of Papain: Counterscreen for Cruzain Assay; shares compounds with Cruzain inh Det; purified papain, Z-FR-AMC fluorescence cleavage; Potency, µM, without a hit: max response, negative = inhibition, hits mostly inhibitors; 410 tested, 41% active; AID 2161, 2009;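 also: 0% = no-compound wells and -100% = no-enzyme wells; nearly all actives have a fitted effect of over 35% in size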
Target sequence (P00784 whole entry, looked up): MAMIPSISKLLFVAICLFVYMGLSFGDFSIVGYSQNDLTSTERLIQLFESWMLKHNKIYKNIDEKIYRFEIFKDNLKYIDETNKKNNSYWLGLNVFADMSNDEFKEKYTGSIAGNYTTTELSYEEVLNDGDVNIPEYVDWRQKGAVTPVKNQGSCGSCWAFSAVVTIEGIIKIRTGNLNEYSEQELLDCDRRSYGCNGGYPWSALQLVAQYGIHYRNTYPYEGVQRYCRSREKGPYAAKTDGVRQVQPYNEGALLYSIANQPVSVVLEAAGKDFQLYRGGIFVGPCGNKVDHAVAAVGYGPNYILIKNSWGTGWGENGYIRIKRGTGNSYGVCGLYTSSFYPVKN
* hit, by the source's call; u = inconclusive; x = no result given. Calls follow the shape of the dose curve; as a rule, active = well fitted curve in the direction sought with a large enough effect; inconclusive = small, poorly fitted or top-dose-only effect, or another doubt; inactive = no such curve, though single readings can be large; an effect the other way counts as inactive or inconclusive. Potency is read from the fitted curve at half-maximal effect.

SMILES	Cruzain noTriton	Cruzain inh Det	Papain inh
Cc1cccc(OCc2nc(CC(=O)Nc3ccc(Cl)cc3)cs2)c1	-10%	-7%	x
Cc1ccc(CNC(=O)c2ccc(CS(=O)(=O)Cc3ccc(C)cc3)o2)cc1	-6%	-1%	x
Cc1c(CC(=O)NCc2ccccc2)c(=O)oc2c(C)c(O)ccc12	3%	-12%	x
Fc1ccccc1-c1nc(-c2ccccc2)no1	11%	-5%	x
Cc1c(OCc2ccc([N+](=O)[O-])cc2)ccc2c3c(c(=O)oc12)CCC3	-19%	-1%	x
CCn1c(CCNC(=O)c2ccc(OC)c(OC)c2)nc2ccccc21	-1%	-3%	x
CCOc1ccc(OCc2ccc(C(=O)O)o2)cc1	-3%	0%	x
COc1cc(C)ccc1OCCOc1cc(C)ccc1Cl	20µM*	-1%	x
COC(=O)COc1ccc(Oc2nc(NC(C)(C)C)nc(N(C)C)n2)nn1	0%	-1%	x
CC(=O)NCC(=O)OCC(=O)c1ccc(C)c(C)c1	9%	5%	x
Cc1ccccc1OCCCn1c(CCNC(=O)C2CCCCC2)nc2ccccc21	3%	3.2µM*	-19%
CC(C)NC(=O)CN1C(=O)c2cccnc2Sc2ccccc21	-2%	-2%	x
CCN(CC)C(=O)Cn1c(=O)n(Cc2ccc(C(=O)NCCCOC)cc2)c(=O)c2ccccc21	-6%	0%	x
Cc1ccc(NC(=O)c2sc3ncnc(N(C)C4CCCCC4)c3c2C)c(C)c1	14%	1%	x
COc1ccc(NC(=O)NCc2c(-n3cccc3)sc3c2CCCC3)c(OC)c1	13%	-3%	x
COc1nc(C#N)nc(N(C)C)n1	13µM*	10µM*	16µM*
O=c1oc2cc(OCc3ccc(F)cc3F)ccc2cc1-c1ccc2ccccc2n1	13µM*	-2%	x
Cc1ccc(N2C(=O)NC(NS(=O)(=O)c3ccc(Cl)cc3)(C(F)(F)F)C2=O)cc1C (stereo not drawn)	4%	-5%	x
Cn1c(SCC(=O)Nc2sc3c(c2C#N)CCC3)nnc1C1COc2ccccc2O1 (stereo not drawn)	-16%	3%	x
O=C(O)c1cc(-c2ccccc2)nn1Cc1ccccc1	-2%	-2%	x
Cc1ccc(Cn2c(CN3CCN(c4cccc(Cl)c4)CC3)nc3c2c(=O)n(C)c(=O)n3C)cc1	u	-9%	x
CCn1cc(C(=O)NCc2ccccc2Cl)c(=O)c2cc(S(=O)(=O)N3CCCCC3)ccc21	-5%	-1%	x
CN(C)S(=O)(=O)c1cccc(C(=O)N2CCc3ccccc32)c1	-7%	0%	x
COc1cc(C2NC(=O)N(C)C3=C2C(=O)N(c2ccccc2)C3)ccc1O (stereo not drawn)	-11%	-2%	x
CCC1CN(C(=O)N2CCC(C(=O)O)CC2)c2cc(C)ccc2O1 (stereo not drawn)	-3%	-2%	x
SMILES	Cruzain noTriton	Cruzain inh Det	Papain inh
CCOc1ccc(-c2nnc(SCC(=O)NCc3ccccc3)o2)cc1	-8%	-4%	x
CC1=CC(=NOC(=O)/C=C/c2ccccc2)C=C(C)C1=O	2.5µM*	2.2µM*	10µM*
CC(=O)n1cc(/C=C2/N=C(c3ccccc3)OC2=O)c2ccccc21	20µM*	4.5µM*	1.6µM*
COc1ccc(-c2cc(C(=O)Nc3cccc(C(C)=O)c3)no2)cc1OC	-10%	-1%	x
COc1ccc(-c2cc(C(F)(F)F)nc(N3CCCCCC3)n2)cc1	6%	-1%	x
COc1ccc(C)cc1NC(=O)c1oc2ccc(S(=O)(=O)N3CCC4(CC3)OCCO4)cc2c1C	10%	-3%	x
COc1cc2c(cc1OC)C(COc1ccccc1OC)N(C(=O)COc1ccc(Cl)cc1)CC2 (stereo not drawn)	-5%	-1%	x
COc1ccc(Cl)cc1NC(=O)c1cc(S(=O)(=O)NC2CCCCCC2)ccc1F	-7%	1%	x
NC(=O)c1ccc(NC(=O)COC(=O)c2c3c(nc4ccccc24)/C(=C\c2cccs2)CCC3)cc1	u	-2%	x
COc1cccc(NS(=O)(=O)c2ccc3[nH]c4c(c3c2)CCCCCC4)c1	-29%	-10%	x
O=C(NCC(c1ccco1)S(=O)(=O)c1cccs1)c1ccccc1F (stereo not drawn)	0%	-1%	x
CCOc1ccc(NC(=O)CN2CCSc3ccc(S(=O)(=O)N4CCCC4)cc32)cc1	-2%	-11%	x
COc1cc(NC(=O)C(CCSC)NS(=O)(=O)c2ccc3c(c2)oc(=O)n3C)cc(OC)c1 (stereo not drawn)	2%	0%	x
O=C1CN(C(=O)COC(=O)CNC(=O)c2ccccc2)c2ccccc2N1	16µM*	u	x
COc1ccc(OC)c(C(=O)COC(=O)CNC(=O)C2CCCCC2)c1	5µM*	4.5µM*	-15%
COc1ccccc1-c1noc(CSc2nnc(Cc3ccccc3)n2-c2ccc(C)c(C)c2)n1	10%	-12%	x
Cc1ccc(C)c(N2CCN(c3nccn4nc(-c5ccc(Br)cc5)cc34)CC2)c1	8%	-2%	x
COc1cc(SC#N)ccc1N=Cc1c(C)[nH]n(-c2ccc(C)c(C)c2)c1=O	-5%	-5%	x
Cc1cccc(NC(=O)C(Cc2ccccc2)n2cccc2)c1C (stereo not drawn)	5%	-7%	x
CCOc1cccc(-c2nn3c(-c4cc(C)[nH]n4)nnc3s2)c1	-4%	1%	8%
Cc1ccc(-n2nc(C(=O)Nc3cccc(C#N)c3)c3c4ccccc4n(C)c3c2=O)cc1	u	1%	x
CNC(=O)c1ccc2nc(-c3ccco3)c(-c3ccco3)nc2c1	x	x	32µM*
CCC(C)c1ccccc1OCCn1c(CCNC(=O)C2CCCCC2)nc2ccccc21 (stereo not drawn)	x	x	-11%
COc1ccc(NC(=O)c2ccc(-c3nc(CSc4ccc(C)cc4)c(C)o3)cc2)cc1Cl	u	-2%	x
CCOC(=O)c1c(S(=O)(=O)N2CCCC(C(=O)N3CCN(c4cc(C)ccc4C)CC3)C2)c(C)n(C)c1C (stereo not drawn)	-2%	1%	x
SMILES	Cruzain noTriton	Cruzain inh Det	Papain inh
COC(=O)c1c(NC(=O)COc2ccccc2Cl)sc2c1CCC(C(C)(C)C)C2 (stereo not drawn)	-7%	3%	x
CCN(CC)c1nc(C#N)nc(N(CC)CC)n1	16µM*	13µM*	5µM*
COc1ccc(N=Cc2nc(-c3ccccc3)oc2OC(=O)c2ccccc2)cc1	16µM*	10µM*	-24%
CC(C)(O)[C@H](O)COc1c2occc2cc2ccc(=O)oc12	0%	0%	x
Cc1cccc(NC(=O)c2cc(S(=O)(=O)c3ccccc3)ccc2Cl)c1	-2%	-5%	x
Nc1ccc(C(=O)Nc2nc3ccccc3s2)cc1	5%	-9%	x
Cc1ccc2c(CC(=O)NCc3ccccc3)coc2c1C	-14%	-5%	x
CC1=NN(C(N)=S)C(=O)C1N=Nc1ccccc1C (stereo not drawn)	25µM*	u	x
COc1cccc(CNC(=O)c2ccc(NC(=O)N3CC(C)Sc4ccccc43)cc2)c1 (stereo not drawn)	u	-7%	x
CCOC(=O)c1sc(N/N=C/c2cccc(C)c2)nc1C	u	1.4µM*	1.3µM*
COc1ccc2nc(N/C(N)=N/C(=S)Nc3ccc(C)c(C)c3)nc(C)c2c1	13µM*	-12%	x
Cc1cc(C)cc(OCCn2c(CCNC(=O)C3CCCCC3)nc3ccccc32)c1	1%	1.8µM*	2%
CCOc1cccc(C2c3[nH]c4ccccc4c3CCN2C(=O)Cc2cccc(OCC)c2OCC)c1 (stereo not drawn)	-13%	-4%	x
CCOC(=O)c1ccc(N2CCN(c3ccccc3F)CC2)c(NC(=O)Nc2ccccc2)c1	u	-3%	x
O=C(CCCCn1c(=O)c2ccccc2n(CC(=O)Nc2ccccc2)c1=O)NCc1ccccc1Cl	-4%	-1%	x
CN(c1ccccc1)c1nc(C#N)nc(N2CCOCC2)n1	x	x	1.3µM*
Cc1oc(=O)c(NC(=O)c2cccc(Cl)c2)cc1C(=O)c1ccccc1	0.63µM*	1.3µM*	-5%
CCC(C)[C@@H](NC(=O)OC(C)(C)C)c1nnc(S(=O)(=O)Cc2cccc(C)c2)o1 (stereo partly drawn)	7.9µM*	3.2µM*	13µM*
CCCN(CCC)c1nc(C#N)nc(N(CCC)CCC)n1	x	x	2.5µM*
COc1ccc(OC)c(S(=O)(=O)N2CCC(c3ccncc3)CC2)c1	2%	3%	x

Compound activity from PubChem.
